Results as given in PubChem BioAssay (Tox21).
Active and inactive are the calls of the source. Calls come from the whole dose curve; as a rule, active = well fitted curve in the direction sought with a large enough effect in the repeat runs; inconclusive = weak or mixed curves; inactive = flat fitted curve, though single readings scatter.

Test: qHTS assay to test for compound auto fluorescence at 590 nm (red) in HEK293 cells (AID 720679)
Conditions: red autofluorescence 540/590 nm; series mostly up to 46 µM
Text: National Center for Advancing Translational Sciences [NCATS]
NIH Chemical Genomics Center [NCGC]
U.S. Environmental Protection Agency [EPA]
National Institutes of Environmental Health Sciences [NIEHS]
National Toxicology Program [NTP]
U.S. Food and Drug Administration [FDA]
Compound auto fluorescence often interferes with screening of the compound library against various biological targets and signaling pathways. Some of these compounds may have fluorophoric properties. Such properties may interfere with the assay outputs resulting in false positives and/or negatives. To decrease such complications and ensure the compound activities are relevant in terms of biological response, the Tox21 10K compound library was screened for auto fluorescence.
From the fluorophores used as reporter signals in our screening assays, the auto fluorescence equivalencies of compounds against three fluorophores have been evaluated: Triamterene, Fluorescein and Rose Bengal sodium for blue, green and red fluorescence, respectively. The fluorescence intensities were measured using Excitation/Emission wavelengths at 405/460nm, 485/535nm and 540/590nm for blue, green and red labels, respectively. This assay includes the red fluorescence data.
Tox21 Assay Protocol Summary:
2,000 HEK293 cells in 5 uL of culture medium containing 10% dialyzed FBS per well were dispensed into black wall/clear bottom 1536-well plates using a Multidrop Combi Dispenser (Thermo Scientific). The assay plates were incubated for 4-5 hr at 37C to allow cell attachment to the well bottom, followed by the transfer of 23 nL compound or DMSO vehicle by a pintool work station (Kalypsys, San Diego, CA). After the assay plates were incubated overnight at 37C and 5% CO2, fluorescence intensities in the assay plates were measured by an Envision (PerkinElmer, Shelton, CT) plate reader using three labels for measuring blue, green and red fluorescence at […] 460, 535 and 590nm respectively.

For O=C(O)Cc1nn(Cc2ccc(Br)cc2F)c(=O)c2ccccc12, which outcome is on record?
Its outcome is “inactive”.

Which outcome does the source give for CN1C(=O)C[C@@H](C(=O)N[C@@H](Cc2cnc[nH]2)C(=O)N2CCC[C@H]2C(N)=O)NC1=O here?
Its outcome is “inactive”.

For C=CCN1C(=O)C(CC(C)C)NC1=S (stereo not given), which outcome is on record?
The outcome was “inactive”.

With CCOc1ccc([N+](=O)[O-])cc1 as the molecule, how does the outcome read?
Its outcome is “inactive”.

With Cc1onc(-c2c(F)cccc2Cl)c1C(=O)N[C@@H]1C(=O)N2[C@@H]1SC(C)(C)[C@@H]2C(=O)O as the molecule, how does the outcome read?
Its outcome is “inactive”.

Which outcome does the source give for C=CC1=C(C(=O)O)N2C(=O)[C@@H](NC(=O)/C(=N\O)c3csc(N)n3)[C@H]2SC1 (stereo in doubt) here?
Its outcome is “inactive”.

Which outcome does the source give for O=C(CCN1CCC(c2ccccc2)C1)c1ccc2c(c1)OCCO2 (stereo not given) here?
Its outcome is “inactive”.

For CN1CCN(CCCN2c3ccccc3Sc3ccc(C(F)(F)F)cc32)CC1, which outcome is on record?
Its outcome is “inactive”.

Which outcome does the source give for O=C1CCC(c2ccc(-n3ccnc3)cc2)=NN1 here?
The outcome was “inactive”.

Which outcome does the source give for Nc1cc(Cl)c(NC2=NCCN2)c(Cl)c1 here?
The outcome was “inactive”.

With CCN1CCCC1CNC(=O)c1cc(S(=O)(=O)CC)ccc1OC (stereo not given) as the molecule, how does the outcome read?
Its outcome is “inactive”.

Which outcome does the source give for C1CCc2nnnn2CC1 here?
The outcome was “inactive”.

For CCOC(=O)[C@H](CCc1ccccc1)N[C@@H](C)C(=O)N1[C@H](C(=O)O)C[C@H]2CCCC[C@@H]21, which outcome is on record?
Its outcome is “inactive”.

For CCN(CC)CC#CCOC(=O)C(O)(c1ccccc1)C1CCCCC1 (stereo not given), which outcome is on record?
Its outcome is “inactive”.

Which outcome does the source give for CC(=O)Oc1cc(C(F)(F)F)ccc1C(=O)O here?
The outcome was “inactive”.

With CC(C)(Oc1ccc(C2CCCc3ccccc32)cc1)C(=O)O (stereo not given) as the molecule, how does the outcome read?
The outcome was “inactive”.

With Nc1nc(NC2CC2)c2ncn([C@@H]3C=C[C@@H](CO)C3)c2n1 as the molecule, how does the outcome read?
Its outcome is “inactive”.

With COc1cc2c(c(OC)c1OC)-c1c(cc3c(c1OC)OCO3)C[C@@H](C)[C@](C)(O)C2 as the molecule, how does the outcome read?
The outcome was “inactive”.

For C=CCc1cc(S(=O)(=O)c2ccc(O)c(CC=C)c2)ccc1O, which outcome is on record?
Its outcome is “inactive”.

Which outcome does the source give for C[C@@H]1O[C@@H](OC[C@H]2O[C@@H](Oc3c(-c4ccc(OCCO)c(OCCO)c4)oc4cc(OCCO)cc(O)c4c3=O)[C@H](O)[C@@H](O)[C@@H]2O)[C@H](O)[C@H](O)[C@H]1O here?
The outcome was “inactive”.

With CCc1cn([C@H]2C[C@H](O)[C@@H](CO)O2)c(=O)[nH]c1=O as the molecule, how does the outcome read?
Its outcome is “inactive”.

With COC1=C(OC)C(=O)C(C/C=C(\C)CC/C=C(\C)CC/C=C(\C)CC/C=C(\C)CC/C=C(\C)CC/C=C(\C)CC/C=C(\C)CC/C=C(\C)CC/C=C(\C)CCC=C(C)C)=C(C)C1=O as the molecule, how does the outcome read?
The outcome was “inactive”.

With COC(=O)C[C@](O)(CCCC(C)(C)O)C(=O)O[C@@H]1C(OC)=CC23CCCN2CCc2cc4c(cc2[C@H]13)OCO4 (stereo not given in full) as the molecule, how does the outcome read?
The outcome was “inactive”.

With CN[C@@H]1[C@@H](O[C@H]2O[C@H](CO)[C@@H](N)[C@H](O)[C@H]2O)O[C@H]2C[C@@H](N)[C@@H](O[C@H]3[C@H](O)[C@@H](O)[C@H](N)C[C@@H]3N)O[C@@H]2[C@@H]1O as the molecule, how does the outcome read?
Its outcome is “inactive”.

With Clc1nc(C(Cl)(Cl)Cl)c(Cl)c(Cl)c1Cl as the molecule, how does the outcome read?
The outcome was “inactive”.

For CC[C@@H](C)[C@H](N)C(=O)O, which outcome is on record?
Its outcome is “inactive”.

With COc1cc2c(cc1OC)[C@@H](Cc1cc(OC)c(OC)c(OC)c1)[N+](C)(CCCOC(=O)CC/C=C/CCC(=O)OCCC[N+]1(C)CCc3cc(OC)c(OC)cc3[C@H]1Cc1cc(OC)c(OC)c(OC)c1)CC2 (stereo not given in full) as the molecule, how does the outcome read?
The outcome was “inactive”.

For NC(N)=NCC1COC2(CCCCC2)O1 (stereo not given), which outcome is on record?
Its outcome is “inactive”.

For C=N[C@@H](C(=O)N[C@@H]1C(=O)N2[C@@H]1SC(C)(C)[C@@H]2C(=O)O)c1ccccc1, which outcome is on record?
Its outcome is “inactive”.

For CN[C@H]1CC[C@@H](c2ccc(Cl)c(Cl)c2)c2ccc(S(N)(=O)=O)cc21, which outcome is on record?
The outcome was “inactive”.

With Cc1cn([C@H]2C[C@H](O)[C@@H](CO)O2)c(=O)[nH]c1=O as the molecule, how does the outcome read?
Its outcome is “inactive”.

With COc1c(O)cc2c(c1O)[C@@H]1O[C@H](CO)[C@@H](O)[C@H](O)[C@H]1OC2=O as the molecule, how does the outcome read?
The outcome was “inactive”.

Which outcome does the source give for CC(=O)OCC(=O)[C@@]1(O)CC[C@H]2[C@@H]3CCC4=CC(=O)CC[C@]4(C)C3=CC[C@@]21C here?
The outcome was “inactive”.

With c1ccc2c(c1)OCC(CN1CCCCC1)O2 (stereo not given) as the molecule, how does the outcome read?
The outcome was “inactive”.

For Cc1cc(-c2ccc(N=Nc3ccc4c(S(=O)(=O)O)cc(S(=O)(=O)O)c(N)c4c3O)c(C)c2)ccc1N=Nc1ccc2c(S(=O)(=O)O)cc(S(=O)(=O)O)c(N)c2c1O, which outcome is on record?
Its outcome is “inactive”.

With CCCCCCCCCCCCCCCCCCOCC(COP(=O)([O-])OCC[N+](C)(C)C)OC (stereo not given) as the molecule, how does the outcome read?
The outcome was “inactive”.

For C=C1C(CCl)(CCl)C2(Cl)C(Cl)C(Cl)C1(Cl)C2(Cl)Cl (stereo not given), which outcome is on record?
The outcome was “inactive”.

Which outcome does the source give for CCN(CC)CCNC(=O)c1ccc(NS(C)(=O)=O)cc1 here?
Its outcome is “inactive”.

With O=C(O)CCCC/C=C(\c1ccccc1)c1cccnc1 as the molecule, how does the outcome read?
The outcome was “inactive”.

Which outcome does the source give for CN(C/C=C/c1ccccc1)Cc1cccc2ccccc12 here?
The outcome was “inactive”.
